# Pf growth 48h – P. falciparum growth inhibition at 48 hours (one generation) | Potency, µM (top dose mostly 28.7 µM), for the others: at the top dose activity change, negative = inhibition, actives largely listed as inhibitors | 5.9% of 310,000 active | P. falciparum luciferase growth in erythrocytes, 48 h | AID 504832; further: on the % scale 0 is the no-effect control and ±100 the full control effect
#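 Firefly luciferase activity from engineered P. falciparum reports growth; inhibitors lower the luminescent signal. Cultures contained 2% hematocrit erythrocytes at 0.1% final parasitemia.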
# AmpC inh no detg – blocks E. coli AmpC beta-lactamase in detergent-free assay; P00811; AmpC nitrocefin hydrolysis, absorbance 480 nm, 0.0001% Triton; Potency, µM (highest dose often 57.1 µM), without a hit: top-dose activity change, negative = inhibition, usual class: inhibitors; 0.52% of 330,000 active; AID 485341;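 further: plate controls were no compound for no effect and no enzyme for full effect; nearly all actives have a fitted effect of over 20% in size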
# Target sequence (P00811 whole entry, looked up): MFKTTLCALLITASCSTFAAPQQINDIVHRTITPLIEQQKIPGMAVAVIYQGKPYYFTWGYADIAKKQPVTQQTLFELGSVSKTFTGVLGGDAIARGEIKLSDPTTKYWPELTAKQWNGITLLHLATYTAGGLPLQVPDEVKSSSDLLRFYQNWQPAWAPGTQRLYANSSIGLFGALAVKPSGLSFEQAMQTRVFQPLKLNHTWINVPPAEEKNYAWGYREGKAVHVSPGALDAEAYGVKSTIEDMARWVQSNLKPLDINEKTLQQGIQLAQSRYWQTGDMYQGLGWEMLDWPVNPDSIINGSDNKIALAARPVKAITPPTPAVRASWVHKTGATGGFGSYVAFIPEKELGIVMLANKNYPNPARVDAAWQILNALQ
#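 20 mM phosphate pH 7.0 + 0.01% (detergent screen) or 0.0001% Triton X-100; 5.3 nM AmpC reagent; cpd preinc 15 min RT; nitrocefin (800 uM stock) to start; A480 q20 s × 4 min; Activity was normalised to no-enzyme and no-compound control wells.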
# Pf growth 96h – P. falciparum growth inhibition at 96 hour, primary screen for plastid delayed-death inhibitors | P. falciparum luciferase reporter growth, 96 h | Potency, µM (titrated, usually from 28.7 µM), inactives show top-dose activity change, negative = inhibition, most hits filed as inhibitors | 6.9% of 320,000 active | AID 504834; further: on the % scale 0 is the no-effect control and ±100 the full control effect
#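 Infected RBCs, 2% Hct / 0.05% parasitemia final; luciferase-reporter P. falciparum; cpd 96 h, 37 C, 5% CO2; luciferase detection reagent; luminescence.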
# HCV inh – inhibitors of hepatitis C virus infection; 3.4% of 340,000 active; AID 651820; Potency, µM (series often up to 41.8 µM), for inactives: top-dose activity change, negative = inhibition, most hits filed as inhibitors; Huh7.5.1 HCVcc-Cre infection, luciferase reporter, 44 h; further: on the % scale 0 is the no-effect control and ±100 the full control effect
#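 After 44 h co-culture of compound, cells and HCVcc-Cre (~0.5 moi), substrate is added for 15 min at room temperature and luciferase measured over 15 sec. Cells were seeded at 1,000/well and pre-cultured 4 h.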
# AMA1-RON2 inh – inhibitors of Plasmodium falciparum AMA1-RON2 interaction | AlphaScreen AMA1-biotinylated RON2 peptide binding | Potency, µM (highest dose often 58.2 µM), for inactives: at the highest dose activity change, negative = inhibition, most hits filed as inhibitors | 0.2% of 360,000 active | AID 720542;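 further: 0% = vehicle wells and -100% = peptide control; nearly all actives have a fitted effect of over 45% in size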
#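 AMA1 (3D7) with his tag at 25 nM final met compounds first, then biotinylated RON2 peptide at 25 nM; detection used donor plus acceptor beads, 10 µg/mL apiece, read by AlphaScreen after 30 min at room temperature.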
# AmpC detergent – inhibitors of E. coli AmpC beta-lactamase with detergent; P00811; Potency, µM (series often up to 114 µM), for inactives: at the highest dose activity change, negative = inhibition, usual class: inhibitors; AmpC hydrolysis of nitrocefin, absorbance 480 nm, 0.01% Triton; 0.041% of 370,000 active;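 further: 0% = no-compound wells and -100% = no-enzyme wells; nearly all actives have a fitted effect of over 25% in size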
#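 20 mM phosphate pH 7.0 + 0.01% (detergent screen) or 0.0001% Triton X-100; 5.3 nM AmpC reagent; cpd preinc 15 min RT; nitrocefin (800 uM stock) to start; A480 q20 s × 4 min; Activity was normalised to no-enzyme and no-compound control wells.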
# HCV confirm – confirmation of hepatitis C virus inhibitors; shares compounds with HCV inh; HCVcc-Cre infectious virus cell assay, luciferase, inhibition; Potency, µM (series often up to 41.8 µM), for inactives: at the top dose activity, negative = inhibition, most hits filed as inhibitors; 78% of 640 active; further: nearly all actives have a fitted effect of over 80% in size
# HCV cytotox – toxic to HCV host cells, flagging false HCV inhibitors; 22% of 640 active; AID 720576; shares compounds with HCV inh; Potency, µM (titrated, usually from 41.8 µM), for inactives: at the highest dose activity change, negative = cytotoxicity, hits mostly inhibitors; HCV host cell line cytotoxicity counterscreen;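 further: 44 h compound exposure; on the % scale 0 is the no-effect control and ±100 the full control effect; nearly all actives have a fitted effect of over 55% in size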
# * = called active by the depositor; ? = inconclusive; nt = no result shown; [ ] = dose if it differs, or a comment. Rows were chosen to be rich in hits. Some 11% of all compounds tested hit in one or more screens of this group. The call rests on the fitted dose curve; in most records, active means well fitted curve in the direction sought with a large enough effect; inconclusive means small, poorly fitted or top-dose-only effect, or another doubt; inactive means no such curve, though single readings can be large; an effect the other way counts as inactive or inconclusive. Potency means the concentration at half of the fitted maximal effect.
SMILES,Pf growth 48h,AmpC inh no detg,Pf growth 96h,HCV inh,AMA1-RON2 inh,AmpC detergent,HCV confirm,HCV cytotox
c1ccc(-c2nnc(SCc3nc4ccccc4[nH]3)n2Cc2ccco2)cc1,-4%,-22%,1%,-8%,0%,-7%,nt,nt
COc1ccc(CC(=O)Nc2cccc(-c3nnc(-c4ccc(C)cc4)o3)c2)cc1OC,?,60%,-13%,3.2µM*,-3%,1%,6.3µM*,-27%
C=CCNC(=S)N/N=C/c1ccc(C(F)(F)F)cc1,?,-16%,?,8.9µM*,80%,-6%,8.9µM*,13µM*
COc1cc2c(cc1NC(=O)COC(=O)/C=C/c1ccc([N+](=O)[O-])cc1)oc1ccccc12,8%,-15%,23%,?,2%,?,?,23%
Cc1sc(NC(=O)Cc2ccc3c(c2)OCO3)nc1-c1ccc2c(c1)CCN2C(=O)c1ccc(F)cc1,9.3µM*,-36%,5%,1.3µM*,-9%,-4%,7.9µM*,-21%
COc1ccc2c(c1)sc(N)[n+]2Cc1cc(C)cc2cccnc12,9.3µM*,6%,?,8.9µM*,-8%,-10%,16µM*,?
COc1cccc(NC(=O)CN(C)CC(=O)Nc2cccc(C(F)(F)F)c2)c1,-24%,64%,-14%,-20%,3%,-10%,nt,nt
COc1ccccc1NC(=O)c1cnn(-c2ccccc2)c1-n1cccc1,nt,nt,nt,nt,nt,-6%,nt,nt
COc1ccc(-c2noc(CN(C)Cc3ccccc3)n2)cc1,21%,-2%,?,5%,14%,0%,nt,nt
Cc1ccc(NC(=O)CCC2CC(C)(C)OC2=O)cc1 (stereo not drawn),23%,-10%,2%,4µM*,0%,?,1%,-2%
CC[C@H]1OC(=O)[C@H](C)[C@@H](O[C@H]2C[C@@](C)(OC)[C@@H](O)[C@H](C)O2)[C@H](C)[C@@H](O[C@@H]2O[C@H](C)C[C@H](N(C)C)[C@H]2O)[C@](C)(O)C[C@@H](C)C(=NOCOCCOC)[C@H](C)[C@@H](O)[C@]1(C)O,-9%,297%,?,20%,5%,-13%,nt,nt
CCOC(=O)C1(Cc2ccccc2C(F)(F)F)CCN(C2CCN(C(C)C)CC2)CC1,6%,-16%,15µM*,3.2µM*,-2%,1%,11µM*,-24%
Cc1ccc(C2CC(=O)n3nc(-c4ccc(F)cc4)nc3S2)cc1 (stereo not drawn),nt,nt,nt,nt,nt,15%,nt,nt
CC(C)CNC(=S)N(CCN(C)C)Cc1cc2cc3c(cc2[nH]c1=O)OCO3,0%,-18%,-10%,4.5µM*,-10%,-3%,0%,17%
CCOC(=O)c1cc(-c2ccc(OC)cc2)n(CCC(=O)NC2CCN(Cc3ccccc3)CC2)c1C,?,194%,-18%,?,-4%,-4%,nt,nt
CCCNC(=O)N1CCN(C(c2ccccc2)c2ccccc2)CC1,?,82%,303%,-4%,-7%,-1%,nt,nt
CC(C)c1ccc(CNc2nc(-c3ccco3)nn2C(=O)c2ccc([N+](=O)[O-])cc2)cc1,nt,nt,nt,nt,nt,19%,nt,nt
CCN1/C(=C\C(=S)Nc2ccccc2)Sc2ccccc21,-3%,-38%,24%,6.3µM*,39%,1%,14µM*,?
Cc1ccc(C)c(N2CCN(S(=O)(=O)c3ccc4c(c3)n(C)c(=O)c(=O)n4C)CC2)c1,nt,nt,nt,nt,nt,3%,nt,nt
FCCCOc1ccc(-c2nccc(-c3ccc(F)cc3)n2)cc1,2%,28%,72%,?,27%,1%,?,15%
CCCCSc1nc2sc3c(c2c(=O)n1-c1ccccc1)CCN(C)C3,5.2µM*,109%,4.1µM*,?,-7%,-4%,13µM*,21%
Cc1cc(NC(=S)N(CCN2CCCCC2)Cc2ccco2)ccc1Cl,?,54%,?,8.9µM*,-12%,2%,25µM*,-14%
Cc1cccc(Cn2c(NCCO)nc3c2c(=O)n(C)c(=O)n3C)c1,nt,-2%,2%,1.8µM*,-1%,0%,4µM*,2.5µM*
Cc1cc(Br)c(S(=O)(=O)NCc2ccncc2)cc1C,-8%,-5%,?,3.2µM*,0%,-1%,2µM*,6.3µM*
COc1ccc2cc(CN(CCc3ccccc3)Cc3nnnn3CC3CCCO3)c(=O)[nH]c2c1 (stereo not drawn),9.3µM*,92%,124%,-21%,-6%,-8%,nt,nt
SMILES,Pf growth 48h,AmpC inh no detg,Pf growth 96h,HCV inh,AMA1-RON2 inh,AmpC detergent,HCV confirm,HCV cytotox
Cc1cc2cc(CN(Cc3ccc4c(c3)OCO4)C(=O)c3ccco3)c(=O)[nH]c2cc1C,?,-5%,?,-69%,-7%,-4%,nt,nt
CCn1cc(C(=O)NCc2ccccc2Cl)c(=O)c2cc(S(=O)(=O)N3CCc4ccccc4C3)ccc21,nt,nt,nt,nt,nt,4%,nt,nt
CNC(=O)c1nc(C)c(C2(C)CC(c3ccccc3)=NO2)s1 (stereo not drawn),19%,0%,40%,12%,-5%,4%,nt,nt
CCN1CCN(CCCOc2ccc(-c3ccccc3)cc2)CC1,-67%,113%,21%,2.8µM*,-13%,?,14µM*,-19%
CCCCC(=O)Nc1ccc(NC(=O)c2ccc3c(c2)OCO3)cc1OC,50%,-30%,?,2.5µM*,-16%,-13%,?,18%
COc1cc(NC(=O)c2ccccc2F)c(OC)cc1NC(=O)CN1CCOCC1,-2%,95%,?,?,-15%,-12%,?,11%
CCc1nn(CC(=O)N2CCCCC2)c(=O)c2cc3sc(C)cc3n12,nt,nt,nt,nt,nt,22%,nt,nt
COc1ccc2nc(C)c3cc(C)oc3c2c1,12%,-7%,nt,8.9µM*,13%,-7%,22µM*,32%
COCCN1C(=S)N[C@@H](c2ccccc2)C(C(=O)OC)=C1C,?,54%,43%,nt,nt,?,nt,nt
Cc1occc1-c1nnc(SCC(=O)c2ccc(F)cc2)n1Cc1ccco1,-15%,-19%,nt,?,-26%,0%,nt,nt
COc1ccc(C(=O)Nc2nc(-c3cccs3)cs2)cc1,-7%,nt,nt,?,-25%,3%,22µM*,0.0025µM*
COC(=O)CN1C(=O)CSc2ccc(S(=O)(=O)Nc3ccc(C(C)=O)cc3)cc21,nt,nt,nt,nt,nt,-2%,nt,nt
Cc1ccccc1NC(=O)c1cc(S(=O)(=O)c2ccccc2)ccc1Cl,-22%,-55%,nt,-28%,-2%,-13%,nt,nt
CN(CC(=O)N1CCOCC1)S(=O)(=O)c1cc(Cl)ccc1Cl,9%,-3%,103%,3%,11%,6%,nt,nt
CC(C)c1ccccc1NC(=O)Cn1c(-c2ccccc2Cl)nc2ccccc21,-9%,30%,-28%,2.5µM*,-23%,5%,?,10%
